Assay outcomes: PubChem BioAssay, National Center for Advancing Translational Sciences (NCATS)
GAA glycogen = qHTS Assay for Inhibitors and Activators of Human alpha-Glucosidase Cleavage of Glycogen. recombinant GAA, glycogen substrate, Amplex Red glucose oxidase fluorescence. hit rate 0.38% among 300,000. Potency, µM (series often up to 76.4 µM), hits mostly inhibitors. AID 2100, 2009. Lysosomal alpha-glucosidase (Homo sapiens), P10253;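 note: the screen sought inhibitors and activators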
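Recombinant human alpha-glucosidase (4 nM final) hydrolysed bovine liver glycogen (30 ug) for 40 min at 37 C in pH 5.0 citrate/phosphate with 0.01% Tween-20. Released glucose detected by glucose oxidase/Amplex Red, Ex 573/Em 610 nm. Compounds up to 77 uM; AC50 from Hill fits.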
aGal spleen mod = qHTS Assay for Inhibitors and Activators of Human alpha-Galactosidase From Spleen Homogenate; hit rate 0.008% among 240,000; AID 2107, 2009; human spleen homogenate, 4MU-alpha-Gal fluorescence, 40 min; Potency, µM (doses to about 80 µM), hits mostly inhibitors; Alpha-galactosidase A (Homo sapiens), P06280
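Human spleen homogenate (1 ug) was the enzyme source, with 4-methylumbelliferyl-alpha-D-galactopyranoside (1 mM final) in pH 5.0 citrate buffer with 0.01% Tween-20. Compounds were titrated; after 40 min at 37C, NaOH/glycine stop, 4-MU fluorescence read; AC50 from Hill fits.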
GAA inh = qHTS Assay for Inhibitors of Human alpha-Glucosidase as a Potential Chaperone Treatment of Pompe Disease | Lysosomal alpha-glucosidase (Homo sapiens), P10253 | purified human GAA, 4-MU-alpha-glucoside fluorescence | Potency, µM (doses to about 76.9 µM), actives largely listed as inhibitors | hit rate 0.005% among 200,000
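Compounds are titrated up to 77 uM against 4 nM human enzyme. Substrate 4-methylumbelliferyl-alpha-D-pyranoside (400 uM) reacts 20 min at room temperature in pH 5.0 buffer; liberated 4-methylumbelliferone is read at 440 nm.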
GLA inh pH 4.5 = qHTS Assay for Inhibitors of Human alpha-Galactosidase at pH 4.5. Alpha-galactosidase A (Homo sapiens), P06280. purified enzyme, 4-MU-alpha-Gal fluorescence, pH 4.5. activity change, negative = inhibition, % at 105 µM. 230,000 tested, under 10 active
Target sequence (P06280 whole entry, looked up): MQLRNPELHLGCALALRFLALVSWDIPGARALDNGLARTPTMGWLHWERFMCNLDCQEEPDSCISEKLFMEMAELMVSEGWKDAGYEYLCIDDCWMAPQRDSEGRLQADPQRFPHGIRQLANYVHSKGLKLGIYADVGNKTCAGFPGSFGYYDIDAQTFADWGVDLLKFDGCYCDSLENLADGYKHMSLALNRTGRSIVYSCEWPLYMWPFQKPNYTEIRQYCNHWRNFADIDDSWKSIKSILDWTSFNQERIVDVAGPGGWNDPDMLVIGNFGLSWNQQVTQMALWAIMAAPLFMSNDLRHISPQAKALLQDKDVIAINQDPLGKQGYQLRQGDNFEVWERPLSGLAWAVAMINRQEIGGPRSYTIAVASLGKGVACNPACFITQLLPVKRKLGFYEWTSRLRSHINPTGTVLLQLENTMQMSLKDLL
GAA spleen mod = qHTS Assay for Inhibitors and Activators of Human alpha-Glucosidase From Spleen Homogenate. Lysosomal alpha-glucosidase (Homo sapiens), P10253. human spleen homogenate, 4-MU-alpha-glucoside fluorescence. Potency, µM (top dose mostly 79.9 µM), most hits filed as inhibitors. hit rate 0.006% among 240,000
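Human spleen homogenate (1 ug) with 4-methylumbelliferyl-alpha-D-glucopyranoside (1 mM final) in 50 mM citrate/phosphate pH 5.0, 0.01% Tween-20; 40 min at 37 C. Stopped at pH 10; 4-MU fluorescence Ex 365/Em 440 nm; AC50 by Hill fit.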
A number is an active result; - = inactive; ? = inconclusive; . = no result shown; ! = not active in a repeat; [ ] = remark or other dose. This excerpt belongs to a sample that is enriched for hits. Calls come from the whole dose curve; as a rule, active = well fitted curve in the direction sought with a large enough effect; inconclusive = small, poorly fitted or top-dose-only effect, or another doubt; inactive = no such curve, though single readings can be large; an effect the other way counts as inactive or inconclusive.

SMILES	GAA glycogen	aGal spleen mod	GAA inh	GLA inh pH 4.5	GAA spleen mod
COc1ccc(C2NC3=C(CCCC3)C(C#N)(C#N)C2(C#N)C#N)cc1 (centres undefined)	-	-	-	-	-
CC(C)NC(=O)C1=NN(c2ccccc2)C(=O)CC1	-	.	.	.	.
Oc1ccccc1N=Cc1ccc[nH]1	2.8µM	-	-	-	-
Fc1ccc(Nc2nc(-c3ccncc3)cs2)cc1	-	-	-	-	-
CCOC(=O)NC1(Nc2ccc(Cl)cn2)Oc2ccccc2O1	22µM	-	-	-	-
COc1cccc(NC(=S)NNC(=O)C(C)n2nc(C)c([N+](=O)[O-])c2C)c1 (centres undefined)	10µM	-	-	-	-
Cc1cc(C)nc(-n2nc(C)cc2Nc2ccccc2)n1	-	-	-	-	-
CCc1ccccc1Nc1ccc(C(=O)O)cc1N	3.1µM	-	-	-	-
CC1CCc2c(nc3ncnn3c2N2CCN(c3ccccc3F)CC2)C1 (centres undefined)	-	?	-	-	-
C=CCc1cc(/C=C/c2nc(O)c([N+](=O)[O-])c(=O)[nH]2)cc(OC)c1O	11µM	-	?	-	-
Cc1ccc(-c2nc3ncccn3c2Nc2ccc3c(c2)OCCO3)o1	14µM	-	-	-	-
CC(C)C[C@H](NC(=O)[C@H](CC(C)C)NC(=O)[C@H](CCC(N)=O)NC(=O)[C@H](CO)NC(=O)[C@@H]1CCCN1C(=O)[C@H](CO)NC(=O)[C@H](CO)NC(=O)[C@@H](NC(=O)[C@H](Cc1cnc[nH]1)NC(=O)[C@H](CCC(=O)O)NC(=O)[C@H](Cc1ccc(O)cc1)NC(=O)[C@H](CCCCN)NC(=O)[C@H](CCC(N)=O)NC(=O)[C@H](Cc1ccc(O)cc1)NC(=O)[C@H](CC(=O)O)NC(=O)[C@@H](NC(=O)[C@@H]1CCCN1C(=O)[C@H](CC(=O)O)NC(=O)[C@H](CC(N)=O)NC(=O)[C@H](CC(=O)O)NC(=O)CNC(=O)[C@H](CC(=O)O)NC(=O)[C@@H]1CCCN1C(=O)[C@H](CCC(N)=O)NC(=O)[C@H](Cc1ccc(O)cc1)NC(=O)[C@H](C)NC(=O)[C@H](Cc1c[nH]c2ccccc12)NC(=O)[C@H](Cc1ccccc1)NC(=O)[C@@H](NC(=O)[C@@H](N)CO)[C@@H](C)O)[C@@H](C)O)[C@@H](C)O)C(=O)N[C@@H](C)C(=O)N1CCC[C@H]1C(=O)NCC(=O)N[C@@H](CC(=O)O)C(=O)N[C@@H](Cc1ccc(O)cc1)C(=O)O	.	-	.	.	-
COc1ccc(N/C=C2/Sc3ccccc3NC2=O)cc1	20µM	-	-	-	-
COC(=O)CNC(=O)C1CCN(S(=O)(=O)c2cccc3nsnc23)CC1	11µM!	.	.	.	.
Cc1ccc(/C=N/Nc2nc3ccccc3[nH]2)s1	28µM	-	-	-	-
C/C(=N\NC(=S)Nc1ccccc1)C1Cc2ccccc2C(=O)O1 (centres undefined)	16µM	-	.	-	-
COCCCNC(=O)c1cn(-c2cccc(OC)c2)c(=O)c2ccccc12	-	.	.	.	.
CCC(C)CC(C)CC(C)C(=O)/C=C(/O)C(C)CC(C)C/C=C/C(C)C(O)C(C)C(O)CC1CCC(C)(C)O1 (centres undefined)	.	-	.	.	-
CCn1cnc2cc(NCc3cccc(OC)c3O)ccc21	16µM	-	-	-	-
CCOc1ccc(NC(=O)N2CCC(CN3CCc4ccccc4C3)CC2)cc1	50µM	.	.	.	.
CCNc1ccc(C(=O)O)cc1N	?	-	-	-	-
O=C(CC(c1ccccc1)c1cc(Br)ccc1O)NCCN1CCOCC1 (centres undefined)	-	40µM	-	-	-
COC(=O)C1=C(C)N(Cc2ccc(C)cc2)C(=O)/C1=C\c1cc(OC)c(OC)c(OC)c1	-	-	-	-	-
CC[C@H](C)[C@H](NC(=O)[C@H](CO)NC(=O)[C@H](CC(C)C)NC(=O)[C@H](CO)NC(=O)[C@@H]1CCCN1C(=O)[C@H](CC(N)=O)NC(=O)[C@@H](N)CC(=O)O)C(=O)N[C@@H](CC(=O)O)C(=O)N[C@@H](CC(C)C)C(=O)N[C@H](C(=O)N[C@@H](Cc1ccccc1)C(=O)N[C@@H](Cc1cnc[nH]1)C(=O)N[C@@H](CC(C)C)C(=O)N[C@@H](CC(C)C)C(=O)N[C@@H](CCCNC(=N)N)C(=O)N[C@H](C(=O)N[C@@H](CC(C)C)C(=O)N[C@@H](CC(C)C)C(=O)N[C@@H](CCC(=O)O)C(=O)N[C@@H](CC(C)C)C(=O)N[C@@H](C)C(=O)N[C@@H](CCCNC(=N)N)C(=O)N[C@H](C(=O)N[C@@H](CCC(N)=O)C(=O)N[C@@H](CO)C(=O)N[C@@H](CCC(N)=O)C(=O)N[C@@H](CCCNC(=N)N)C(=O)N[C@@H](CCC(=O)O)C(=O)N[C@@H](CCCNC(=N)N)C(=O)N[C@@H](C)C(=O)N[C@@H](CCC(=O)O)C(=O)N[C@@H](CCC(N)=O)C(=O)N[C@@H](CC(N)=O)C(=O)N[C@@H](CCCNC(=N)N)C(=O)N[C@H](C(=O)N[C@H](C(=O)N[C@@H](Cc1ccccc1)C(=O)N[C@@H](CC(=O)O)C(=O)N[C@@H](CO)C(=O)N[C@H](C(N)=O)C(C)C)[C@@H](C)CC)[C@@H](C)CC)[C@@H](C)O)[C@@H](C)O)[C@@H](C)O	.	-	.	.	-
CC(C)CNC(=O)NC1(C(F)(F)F)Oc2ccccc2O1	-	-	-	-	-
SMILES	GAA glycogen	aGal spleen mod	GAA inh	GLA inh pH 4.5	GAA spleen mod
COC(=O)C1=C(C)NC(C)=C(C(=O)OCCCN2CCC(c3ccccc3)(c3ccccc3)CC2)C1c1cccc([N+](=O)[O-])c1 (centres undefined)	.	-	.	.	-
Cc1ccc(C(O)(C(=O)NNc2ccccn2)c2ccc(C)cc2)cc1	5µM	-	-	-	-
Cc1nc(N)sc1-c1csc(N(C)c2ccc(O)cc2)n1	25µM	-	-	-	-
COc1cc(CNc2ccc3[nH]c(=O)[nH]c3c2)cc(Cl)c1OCc1ccccc1F	-	.	.	.	.
O=C(/C=C/c1ccc(O)c(O)c1)c1ccccc1O	7.9µM	-	.	-	-
CC1(C)CN(c2ccccc2)N(C(=O)c2ccc(F)cc2)C1=O	-	-	-	-	-
Cc1ccc(C)c2sc(N)nc12	-	-	-	-	-
Nc1ccccc1C(=O)Nc1cccc(C(=O)O)c1	-	-	-	-	-
CCN(C(=O)c1coc(=O)c(Br)c1)c1ccc2c(c1)OCO2	18µM	-	?	-	-
O=C1OC(=O)c2c(Cl)c(Cl)c(Cl)c(Cl)c21	.	-	.	.	-
Cc1ccn2c(NC3CCCC3)c(-c3ccccn3)nc2c1	?	-	-	-	-
COC(=O)C1(C(=O)OC)C/C=C\C/C=C\c2ccccc2C1C[N+](=O)[O-] (centres undefined)	.	-	.	-	-
COc1cccc(-c2nnc3n2N=C(c2ccc(OC)cc2OC)CS3)c1	.	-	.	.	-
Cc1cc(C)c2c(-n3cccc3)c(C(=O)NNS(=O)(=O)c3ccc(Br)cc3)sc2n1	18µM	-	-	-	-
COc1ccc(S(=O)(=O)Nc2c(C(=O)O)[nH]c3ccccc23)c(OC)c1	3.5µM	-	-	-	-
Cc1ccc(/C=N/c2sc3c(c2C#N)CCC3)o1	22µM	-	-	-	-
Oc1cc2c(cc1O)[C@@H](c1ccccc1)CNCC2	1.8µM	-	-[15.4 µM]	-	-
N#Cc1c(/N=C/c2ccc(Br)s2)sc2c1CCC2	-	-	-	-	-
O=C(CC(c1ccccc1)c1cc(Br)ccc1O)NCCCN1CCOCC1 (centres undefined)	-	.	.	.	.
O=C(COc1ccccc1[N+](=O)[O-])N/N=C/c1ccc(O)c([N+](=O)[O-])c1	-	-	-	-	-
COc1cccc(NC(=S)NNC(=O)c2c([N+](=O)[O-])c(C)nn2C)c1	24.9µM	-	-	-	-
Brc1ccc(-c2nc3ncccn3c2Nc2ccc3c(c2)OCCO3)o1	22µM	-	-	-	-
Nc1cc(S(=O)(=O)Nc2ccccc2Cl)ccc1N1CCOCC1	-	-	-	-	-
COC(=O)c1ccc(NC(=S)Nc2ccc(O)cc2)cc1	7.9µM	-	-	-	-
Oc1ccc(Nc2nc(-c3ccc(Cl)cc3)cs2)cc1	.	-	.	-	-
COc1cc(C2NC(=O)NC(C)=C2C(=O)OCc2ccc(C)cc2)cc(OC)c1O (centres undefined)	9.9µM	-	-	-	-
Nc1cc(-c2ccccc2)ccc1O	10µM	-	-	-	-
Fc1cccc(Cl)c1/C=N/Nc1ccccn1	-	-	-	-	-
O=C(NNc1cccc(Cl)n1)c1c(F)cccc1F	?	-	-	-	.
